Assays:
Assay in all cases: SPOT peptide array binding signal intensity (averaged, normalized) (arbitrary units (background-subtracted, floor 0; scale differs between SH3 domains)); higher = stronger binding of the SH3 domain to the peptide
[1] = molecular target: AgAbp1
Method in brief: (§1)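 E. coli BL21(DE3) was used to express GST-fused SH3 domains from four yeast species, which were then purified on glutathione Sepharose. These were incubated at 10 μg/ml in TBS-based blocking buffer overnight at 4°C on cellulose membranes carrying synthetic 15-mer peptides, in which cysteines were replaced by serines. Binding signal is the replicate average of normalized, background-subtracted spot intensity, in arbitrary units that differ between domains.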

[2] = molecular target: AgBbc1
Method in brief: as §1

[3] = molecular target: AgBem1-D1
Method in brief: as §1

[4] = molecular target: AgBzz1-D1
Method in brief: as §1

[5] = molecular target: AgBzz1-D2
Method in brief: as §1

[6] = molecular target: AgCyk3
Method in brief: as §1

[7] = molecular target: AgFus1
Method in brief: as §1

[8] = molecular target: AgHof1
Method in brief: as §1

[9] = molecular target: AgHse1
Method in brief: as §1

[10] = molecular target: AgLsb1
Method in brief: as §1

[11] = molecular target: AgLsb4
Method in brief: as §1

[12] = molecular target: AgMyo5
Method in brief: as §1

[13] = molecular target: AgNbp2
Method in brief: as §1

[14] = molecular target: AgRvs167
Method in brief: as §1

[15] = molecular target: AgSho1
Method in brief: as §1

[16] = molecular target: AgSla1-D1-D2
Method in brief: as §1

[17] = molecular target: AgSla1-D3
Method in brief: as §1

[18] = molecular target: CaAbp1-D1
Method in brief: as §1

[19] = molecular target: CaAbp1-D2
Method in brief: as §1

[20] = molecular target: CaBbc1
Method in brief: as §1

[21] = molecular target: CaBem1-D1
Method in brief: as §1

[22] = molecular target: CaBzz1-D1
Method in brief: as §1

[23] = molecular target: CaBzz1-D2
Method in brief: as §1

[24] = molecular target: CaCyk3
Method in brief: as §1

[25] = molecular target: CaFus1
Method in brief: as §1

[26] = molecular target: CaHof1
Method in brief: as §1

[27] = molecular target: CaHse1
Method in brief: as §1

[28] = molecular target: CaLsb1
Method in brief: as §1

[29] = molecular target: CaLsb4
Method in brief: as §1

[30] = molecular target: CaMyo5
Method in brief: as §1

[31] = molecular target: CaNbp2
Method in brief: as §1

[32] = molecular target: CaRvs167
Method in brief: as §1

[33] = molecular target: CaRvs167-3
Method in brief: as §1

[34] = molecular target: CaSho1
Method in brief: as §1

[35] = molecular target: CaSla1-D1-D2
Method in brief: as §1

[36] = molecular target: CaSla1-D3
Method in brief: as §1

[37] = molecular target: ScAbp1
Method in brief: as §1

[38] = molecular target: ScBbc1
Method in brief: as §1

[39] = molecular target: ScBem1-D1
Method in brief: as §1

[40] = molecular target: ScBzz1-D1
Method in brief: as §1

[41] = molecular target: ScBzz1-D2
Method in brief: as §1

[42] = molecular target: ScCyk3
Method in brief: as §1

[43] = molecular target: ScFus1
Method in brief: as §1

[44] = molecular target: ScHof1
Method in brief: as §1

[45] = molecular target: ScHse1
Method in brief: as §1

[46] = molecular target: ScLsb1
Method in brief: as §1

[47] = molecular target: ScLsb2
Method in brief: as §1

[48] = molecular target: ScLsb3
Method in brief: as §1

[49] = molecular target: ScLsb4
Method in brief: as §1

[50] = molecular target: ScMyo3
Method in brief: as §1

[51] = molecular target: ScMyo5
Method in brief: as §1

[52] = molecular target: ScNbp2
Method in brief: as §1

[53] = molecular target: ScPex13
Method in brief: as §1

[54] = molecular target: ScRvs167
Method in brief: as §1

[55] = molecular target: ScSho1
Method in brief: as §1

[56] = molecular target: ScSla1-D1-D2
Method in brief: as §1

[57] = molecular target: ScSla1-D3
Method in brief: as §1

[58] = molecular target: SpAbp1-D1
Method in brief: as §1

[59] = molecular target: SpBbc1
Method in brief: as §1

[60] = molecular target: SpBzz1-D1
Method in brief: as §1

[61] = molecular target: SpBzz1-D2
Method in brief: as §1

[62] = molecular target: SpCyk3
Method in brief: as §1

[63] = molecular target: SpHof1
Method in brief: as §1

[64] = molecular target: SpHof1-2
Method in brief: as §1

[65] = molecular target: SpHof1-3
Method in brief: as §1

[66] = molecular target: SpHse1
Method in brief: as §1

[67] = molecular target: SpLsb1
Method in brief: as §1

[68] = molecular target: SpLsb4
Method in brief: as §1

[69] = molecular target: SpMyo1
Method in brief: as §1

[70] = molecular target: SpNbp2
Method in brief: as §1

[71] = molecular target: SpPex13
Method in brief: as §1

[72] = molecular target: SpRvs167
Method in brief: as §1

[73] = molecular target: SpSla1-D1-D2
Method in brief: as §1

[74] = molecular target: SpSla1-D3
Method in brief: as §1

## PPPPPPPPPPPLPQS
[1]
  SPOT peptide array binding signal intensity: 9
[2]
  SPOT peptide array binding signal intensity: 0.5
[3]
  SPOT peptide array binding signal intensity: 28
[4]
  SPOT peptide array binding signal intensity: 5
[5]
  SPOT peptide array binding signal intensity: 1
[6]
  SPOT peptide array binding signal intensity: 2
[7]
  SPOT peptide array binding signal intensity: ≤ 0
[8]
  SPOT peptide array binding signal intensity: 228
[9]
  SPOT peptide array binding signal intensity: ≤ 0
[10]
  SPOT peptide array binding signal intensity: ≤ 0
[11]
  SPOT peptide array binding signal intensity: ≤ 0
[12]
  SPOT peptide array binding signal intensity: 688
[13]
  SPOT peptide array binding signal intensity: 2
[14]
  SPOT peptide array binding signal intensity: 4.67
[15]
  SPOT peptide array binding signal intensity: ≤ 0
[16]
  SPOT peptide array binding signal intensity: ≤ 0
[17]
  SPOT peptide array binding signal intensity: 0.5
[18]
  SPOT peptide array binding signal intensity: 4.5
[19]
  SPOT peptide array binding signal intensity: 3
[20]
  SPOT peptide array binding signal intensity: ≤ 0
[21]
  SPOT peptide array binding signal intensity: ≤ 0
[22]
  SPOT peptide array binding signal intensity: 1610
[23]
  SPOT peptide array binding signal intensity: 313
[24]
  SPOT peptide array binding signal intensity: ≤ 0
[25]
  SPOT peptide array binding signal intensity: 8.5
[26]
  SPOT peptide array binding signal intensity: 0.75
[27]
  SPOT peptide array binding signal intensity: 11.2
[28]
  SPOT peptide array binding signal intensity: 2.25
[29]
  SPOT peptide array binding signal intensity: 16
[30]
  SPOT peptide array binding signal intensity: 235
[31]
  SPOT peptide array binding signal intensity: 34
[32]
  SPOT peptide array binding signal intensity: 2.83
[33]
  SPOT peptide array binding signal intensity: ≤ 0
[34]
  SPOT peptide array binding signal intensity: ≤ 0
[35]
  SPOT peptide array binding signal intensity: ≤ 0
[36]
  SPOT peptide array binding signal intensity: 1
[37]
  SPOT peptide array binding signal intensity: ≤ 0
[38]
  SPOT peptide array binding signal intensity: 1.25
[39]
  SPOT peptide array binding signal intensity: ≤ 0
[40]
  SPOT peptide array binding signal intensity: 9
[41]
  SPOT peptide array binding signal intensity: 2
[42]
  SPOT peptide array binding signal intensity: ≤ 0
[43]
  SPOT peptide array binding signal intensity: 1.5
[44]
  SPOT peptide array binding signal intensity: 20
[45]
  SPOT peptide array binding signal intensity: ≤ 0
[46]
  SPOT peptide array binding signal intensity: ≤ 0
[47]
  SPOT peptide array binding signal intensity: ≤ 0
[48]
  SPOT peptide array binding signal intensity: 42.5
[49]
  SPOT peptide array binding signal intensity: 7
[50]
  SPOT peptide array binding signal intensity: 1490
[51]
  SPOT peptide array binding signal intensity: 1040
[52]
  SPOT peptide array binding signal intensity: ≤ 0
[53]
  SPOT peptide array binding signal intensity: 51.5
[54]
  SPOT peptide array binding signal intensity: ≤ 0
[55]
  SPOT peptide array binding signal intensity: ≤ 0
[56]
  SPOT peptide array binding signal intensity: ≤ 0
[57]
  SPOT peptide array binding signal intensity: 0.75
[58]
  SPOT peptide array binding signal intensity: 12.5
[59]
  SPOT peptide array binding signal intensity: 0.5
[60]
  SPOT peptide array binding signal intensity: 2670

## RNNRPVPPPPPMRTT
[31]
  SPOT peptide array binding signal intensity: 312
[32]
  SPOT peptide array binding signal intensity: 392
[33]
  SPOT peptide array binding signal intensity: 1
[34]
  SPOT peptide array binding signal intensity: 17
[35]
  SPOT peptide array binding signal intensity: 1140
[36]
  SPOT peptide array binding signal intensity: 187
[37]
  SPOT peptide array binding signal intensity: 10.5
[38]
  SPOT peptide array binding signal intensity: 58
[39]
  SPOT peptide array binding signal intensity: 4
[40]
  SPOT peptide array binding signal intensity: 453
[41]
  SPOT peptide array binding signal intensity: 113
[42]
  SPOT peptide array binding signal intensity: 2.5
[43]
  SPOT peptide array binding signal intensity: 2.5
[44]
  SPOT peptide array binding signal intensity: 21
[45]
  SPOT peptide array binding signal intensity: 49.5
[46]
  SPOT peptide array binding signal intensity: 27
[47]
  SPOT peptide array binding signal intensity: 13.5
[48]
  SPOT peptide array binding signal intensity: 1090
[49]
  SPOT peptide array binding signal intensity: 500
[50]
  SPOT peptide array binding signal intensity: 425
[51]
  SPOT peptide array binding signal intensity: 156
[52]
  SPOT peptide array binding signal intensity: 622
[53]
  SPOT peptide array binding signal intensity: 1210
[54]
  SPOT peptide array binding signal intensity: 2320
[55]
  SPOT peptide array binding signal intensity: 99
[56]
  SPOT peptide array binding signal intensity: 1300
[57]
  SPOT peptide array binding signal intensity: 56.5
[58]
  SPOT peptide array binding signal intensity: 15.5
[59]
  SPOT peptide array binding signal intensity: 41
[60]
  SPOT peptide array binding signal intensity: 2280
[61]
  SPOT peptide array binding signal intensity: 28.8
[62]
  SPOT peptide array binding signal intensity: 23
[63]
  SPOT peptide array binding signal intensity: 22.8
[64]
  SPOT peptide array binding signal intensity: 24.8
[65]
  SPOT peptide array binding signal intensity: 98.2
[66]
  SPOT peptide array binding signal intensity: 52
[67]
  SPOT peptide array binding signal intensity: 44.2
[68]
  SPOT peptide array binding signal intensity: 1450
[69]
  SPOT peptide array binding signal intensity: 662
[70]
  SPOT peptide array binding signal intensity: 8.5
[71]
  SPOT peptide array binding signal intensity: 19.5
[72]
  SPOT peptide array binding signal intensity: 1030
[73]
  SPOT peptide array binding signal intensity: 134
[74]
  SPOT peptide array binding signal intensity: 7

Source: the supplement of paper PMC4466140
